Out of some 100,000 compounds screened, about 770 (0.77%) were called active. The sample holds actives, similar compounds and a random draw of the others, so the mix is not that of the screen. Cut-off read from the data, not from the text of the source: active = inhibition above about 50%; inactive = the rest.

This experiment concerns the target Gag-Pol polyprotein (Human immunodeficiency virus type 1 group M subtype B (isolate HXB2)) (UniProt P04585). In words: RNase H inhibition, HIV 1 Gag Pol polyprotein, FRET biochemical assay, screening (AID 372). As to conditions: HIV-1 RT RNase H, FRET RNA/DNA substrate fluorescence; at 10 µM; active compounds read high.
On to `Cc1c(-c2ccc(C=C3C(=O)NC(=S)NC3=O)o2)ccc([N+](=O)[O-])c1C`, for which the inhibition – broadly, the percentage by which the read-out fell short of the control – was 43% (inactive). `Cc1ccc(-c2ccc(C=C3C(=O)NC(=S)NC3=O)o2)c(Br)c1`: the inhibition is 36% (inactive). Consider `FC(F)(F)c1ccc(CN2CCN(c3cccc(Cl)c3)CC2)cc1`, for which the inhibition is 12% (inactive).

Consider `Cc1ccccc1N1CCN(Cc2ccc(Cl)cc2Cl)CC1`, for which the inhibition is 2% (inactive). `O=C1NC(=S)NC(=O)C1=Cc1ccc(-c2cc(Cl)c([N+](=O)[O-])cc2Cl)o1`: the inhibition is 50% (active). As for `O=C1NC(=S)NC(=O)C1=Cc1ccc(-c2ccc([N+](=O)[O-])cc2Br)o1`, the inhibition was 56% (active). As for `O=C(COc1ccc([N+](=O)[O-])cc1)Nc1ccc(Br)cc1C(=O)c1ccccc1`, the inhibition was 49% (inactive). The value for `O=C1NC(=S)N(c2ccccc2)C(=O)/C1=C/c1ccco1` was 36% (inactive); that for `COc1ccc(Br)cc1CN1CCN(C(=O)COc2ccc(Cl)cc2)CC1` was 52% (active). `O=C1NC(=S)NC(=O)C1=Cc1ccc(OCc2cccc(C(=O)O)c2)cc1`: the inhibition is 5% (inactive).

Turning to `C=CCN1C(=O)NC(=O)/C(=C\c2ccc(O)c(OC)c2)C1=O`, the inhibition was 0% (inactive). As for `CCOc1ccc(N2C(=O)CC(=O)NC2=S)cc1`, the inhibition was 11% (inactive). With `O=C(O)c1cn(Cc2ccccc2)c2ccccc12`, the inhibition is 8% (inactive).

As to `O=C1NC(=O)N(Cc2ccccc2)C(=O)/C1=C/c1ccc(O)c(O)c1`, the inhibition is 11% (inactive). Take `CC12CCC3C(CC=C4CC(O)CCC43C)C1C/C(=C\c1ccc(F)cc1)C2=O` (stereo unspecified): the inhibition is 11% (inactive). For `N/C(=N\[N+](=O)[O-])N/N=C\c1ccc(-c2ccc([N+](=O)[O-])cc2)o1`, the inhibition is 28% (inactive).

As for `Cc1ccc(C2c3c(c4ccccc4oc3=O)Oc3c2c(=O)oc2ccccc32)cc1`, the inhibition was 11% (inactive). Regarding `O=c1c2ccccc2nc(CSc2ncnc3ccccc23)n1-c1ccccc1`, the inhibition is 16% (inactive).

Turning to `COc1cc(/C=C2\C(=O)NC(=O)N(c3ccccc3)C2=O)c([N+](=O)[O-])cc1OC`, the inhibition was 5% (inactive).

In the case of `Cc1ccc(-c2ccc(C=C3C(=O)NC(=S)NC3=O)o2)cc1[N+](=O)[O-]`, the inhibition is 62% (active). For `O=C1NC(=O)N(c2cccc(Br)c2)C(=O)/C1=C/c1ccco1`, the inhibition was 19% (inactive).

Values taken from PubChem BioAssay AID372 (MTDP, 2006).
